Bioassay records: PubChem BioAssay, National Center for Advancing Translational Sciences (NCATS)
Sampled rows, rich in hits. Any-hit rate of the full collection: about 1.2%.
gsp agonist: gsp mutant agonism | gsp mutant cells, cAMP HTRF, 30 min | Potency, µM (doses to about 76.9 µM), inactives show at the top dose activation (cAMP increase), actives largely listed as activators | 0.13% of 340,000 active | AID 624287; active = well fitted activation curve with a large enough effect; inconclusive = small, poorly fitted or top-dose-only effect, or another doubt; inactive = no such curve, though single readings can be large or run the other way; cell line not stated here;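 also: phosphodiesterase inhibitor Ro 20-1724 added with compounds to block cAMP breakdown; potency is read from the fitted curve at half-maximal effect; nearly all actives have a fitted effect of over 60% in size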
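Cells in DMEM/10% FBS with G418 were pretreated with compounds in DMSO plus […] (300 uM stock) for 30 min at 37C. cAMP was measured by HTRF (cAMP-d2 plus anti-cAMP antibody-K) after 30 min at room temperature.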
RXFP1 ag: RXFP1 (human) receptor agonism; 0.3% of 370,000 active; Q9HBX9; Potency, µM (highest dose often 57.5 µM), inactives show at the highest dose activation, actives largely listed as activators; HEK293T-RXFP1 cAMP TR-FRET, 30 min; response scale: percent of porcine relaxin response, buffer zero; active = well fitted activation curve with a large enough effect; inconclusive = small, poorly fitted or top-dose-only effect; also: potency is read from the fitted curve at half-maximal effect; % is scaled to controls: 0 for no effect and ±100 for the full control effect; nearly all actives have a fitted effect of over 60% in size
Target sequence (Q9HBX9 whole entry, looked up): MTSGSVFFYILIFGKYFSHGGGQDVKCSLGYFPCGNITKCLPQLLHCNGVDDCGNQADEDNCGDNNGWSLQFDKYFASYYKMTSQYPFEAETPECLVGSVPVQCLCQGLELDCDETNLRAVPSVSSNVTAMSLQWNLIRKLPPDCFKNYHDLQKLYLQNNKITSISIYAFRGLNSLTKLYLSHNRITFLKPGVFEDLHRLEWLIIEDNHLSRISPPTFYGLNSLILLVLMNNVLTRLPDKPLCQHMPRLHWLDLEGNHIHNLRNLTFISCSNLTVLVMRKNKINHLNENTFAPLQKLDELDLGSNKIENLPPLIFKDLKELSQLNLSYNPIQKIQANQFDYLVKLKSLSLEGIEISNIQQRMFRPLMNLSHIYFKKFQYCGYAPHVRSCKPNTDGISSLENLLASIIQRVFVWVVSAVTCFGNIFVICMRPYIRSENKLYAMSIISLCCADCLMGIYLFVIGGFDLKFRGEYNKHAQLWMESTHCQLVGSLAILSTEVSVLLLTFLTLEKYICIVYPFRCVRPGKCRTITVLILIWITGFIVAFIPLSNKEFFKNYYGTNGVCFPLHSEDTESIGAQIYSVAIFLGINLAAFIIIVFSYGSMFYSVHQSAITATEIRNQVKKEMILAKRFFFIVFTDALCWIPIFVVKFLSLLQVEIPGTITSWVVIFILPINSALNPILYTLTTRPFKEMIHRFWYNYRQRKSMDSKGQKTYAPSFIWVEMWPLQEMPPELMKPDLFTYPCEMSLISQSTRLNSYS
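Agonist response is measured as cAMP accumulation in an RXFP1-transfected HEK293T line under PDE4 inhibition. Values are scaled between buffer-only and 29 nM porcine relaxin, and EC50s come from standard Hill equation fits.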
pAkt inh: Akt phosphorylation inhibition. activity change, % for hits at 50 µM. Neuro2A IGF-stimulated pAkt S473 HTRF, 20 min; stronger effect = lower value. AID 651550. 0.32% of 360,000 active; in the data active = activity change below about -80%; inconclusive = mostly about -51% to -80%; also: % is scaled to controls: 0 for no effect and ±100 for the full control effect
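Neuro2A cells in DMEM with 0.5% FBS, overnight at 37 deg C, given compound at single 50 µM final, then IGF (6 nM final) for 20 min at 37 deg C. Lysed; phospho-Akt Ser473 by HTRF after 24 h, 665/615 ratio.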
gsp antag: antagonists of gsp mutant (McCune-Albright syndrome); gsp-mutant cells, cAMP HTRF, 30 min; Potency, µM (highest dose often 76.9 µM), inactives show at the top dose activity change, negative = inhibition, hits mostly inhibitors; 0.4% of 340,000 active; AID 624288; calls by dose curve; cell line not stated here;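 also: intracellular cAMP measured with PDE inhibitor Ro 20-1724 present during compound exposure; potency is read from the fitted curve at half-maximal effect; % is scaled to controls: 0 for no effect and ±100 for the full control effect; nearly all actives have a fitted effect of over 65% in size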
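Measurement of cellular cAMP by homogeneous time-resolved fluorescence following a 30 min compound exposure at 37C. The PDE inhibitor […] was present throughout; the assay buffer was DPBS with 0.05% BSA and 0.005% Tween 20.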
RXFP1 antag: blocks the human relaxin receptor RXFP1 | HEK293-RXFP1, relaxin-stimulated cAMP HTRF, 30 min; stronger effect = lower value | Q9HBX9 | activity change, negative = inhibition, % at 57.5 µM | AID 1259400 | 0.59% of 350,000 active;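 active = activity change of -60% or lower, but not beyond a set lower limit; inconclusive = change between -60% and -40%, or beyond the set limit; inactive = change above -40%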; also: % is scaled to controls: 0 for no effect and ±100 for the full control effect
Starred values were filed as active, the others as inactive; i = inactive; u = inconclusive; x = no result shown; [ ] = dose if it differs, or a comment.

SMILES	gsp agonist	RXFP1 ag	pAkt inh	gsp antag	RXFP1 antag
Cc1ccc(CNC(=O)C(C)n2nc(C)c3sc4ccccc4c3c2=O)cc1 (centres undefined)	x	31.6µM*	x	x	-23.5
Cc1ccc(S(=O)(=O)N(C)c2ccc(C(=O)Nc3cccc(C)n3)cc2)cc1	8.9%[15.4 µM]	0.4%	i	35.5µM*	-34.9
CCCCN1C(=O)c2[nH]nc(-c3ccccc3O)c2C1c1cc(Br)c(O)c(OC)c1 (centres undefined)	x	-0.7%	x	x	-88.6*
CC(=O)NC(c1cc(F)c2cccnc2c1O)C(C)C (centres undefined)	x	-0.1%	x	x	x
Cc1ccc(Sc2c([N+](=O)[O-])c(=O)n(C)c3ccccc23)cc1	7.2%	3.7%	i	u	-17.6
Clc1ccccc1/C=C/C=N/Nc1nc(N2CCOCC2)nc(N2CCOCC2)n1	-7.3%[15.4 µM]	-1.0%	i	12.6µM*	-23.3
Cc1cc(C)nc(N/C(=N\S(=O)(=O)Cc2ccccc2)Nc2cccc(Cl)c2C)n1	-28.7%	1.0%	-118.2%*	0.9%	-3.5
COc1ccc(NC(=O)C2CCCN2c2nn3c(=O)cc(C)nc3s2)cc1 (centres undefined)	22.4µM*	u	i	13.4%	5.7
C=CCn1c(-c2csc(-c3ccccc3)n2)n[nH]c1=S	u	9.3%	-106.2%*	-5.3%	-23.8
CCn1c(=O)c2sccc2n2c(CCCC(=O)N3CCN(c4ccc(OC)cc4)CC3)nnc12	x	13.8%	x	x	8.8
CCOC(=O)c1nnn(CC(=O)N2N=C(c3ccccc3)CC2c2ccccc2)c1C(=O)OCC (centres undefined)	0.0%	-0.9%	-82.8%*	11.3%	3.9
COc1cc(C(=O)N2CCC(N3CCCCCC3)CC2)cc(OC)c1OC	12.9%	x	-122.0%*	4.7%	5.5
Cc1ccc(-n2cc(C(=O)c3ccc(F)cc3)nn2)cc1Cl	-34.0%	16.0%	-120.8%*	7.8%[15.4 µM]	-10.6
CCN(CC)c1ccc(C(=O)Nc2cccc(F)c2)cc1	-58.9%	-0.3%	-114.9%*	-9.8%	-8.8
CCOc1c(OC(C)=O)ccc(/C=C/c2ccc3cccc(OC(C)=O)c3n2)c1[N+](=O)[O-]	-28.9%	0.7%	i	u	-0.2
CCOc1ccc2nc(N3CCCC(C(=O)Nc4cc(Cl)c(OC)cc4OC)C3)sc2c1 (centres undefined)	x	-0.2%	x	x	-10.4
COc1ccc(CCNC(=O)c2ccc3c(c2)N(Cc2ccc(F)cc2)C(=O)c2ccccc2S3(=O)=O)cc1OC	x	2.2%	x	x	6.2
CC1=NN(C(N)=S)C(=O)C1N=Nc1c(C)cc(C)cc1C (centres undefined)	-39.5%	-0.4%	i	2.6%	-1.4
CCC1(c2ccccc2)SC(N)=NC1=O (centres undefined)	-82.0%	x	i	-3.5%	1.3
CCCCCCn1c(SCC(=O)c2c(N)n(C)c(=O)n(C)c2=O)nc2ccccc21	u	9.6%	-98.1%*	10.9%	-14.8
CC(=O)Nc1ccc(Nc2ccc3cc(S(=O)(=O)N4CCCCC4)ccc3n2)cc1	x	0.1%	x	x	-1.5
CN1C(=O)/C(=C/c2ccccc2F)Sc2ccc(C(=O)NCC3CCCO3)cc21 (centres undefined)	u	-0.1%	i	31.6µM*	-9.4
COc1cc(C)ccc1OCCSc1nc2ccc(NC(C)=O)cc2s1	x	5.6%	x	x	x
Cc1ccc(C(=O)NCC(=O)OCCOc2cccc(Cl)c2)cc1	0.5%[15.4 µM]	0.0%	i	5.0%	-5.1
O=C(Nc1ccc(N2CCCCCC2)cc1)c1ccccc1Cl	u	1.2%	i	5.3%	-30.5
SMILES	gsp agonist	RXFP1 ag	pAkt inh	gsp antag	RXFP1 antag
CSCCC(NC(=O)OC(C)(C)C)C(=O)Oc1ccc2c(=O)c(-c3ccc4c(c3)OCCO4)coc2c1 (centres undefined)	-3.1%	4.0%	-84.7%*	u	-12.5
CC1(C)COCN1S(=O)(=O)c1ccc(C(=O)Nc2nnc(-c3ccc(Cl)s3)o2)cc1	-1.2%	-0.2%	i	31.6µM*	-12.5
Cc1ccccc1C(=O)NC1(C(F)(F)F)N=C(c2ccccc2)N(Cc2ccccc2)C1=O (centres undefined)	x	-1.0%	x	x	x
Cc1ccc(N=Cc2cc(Cc3ccccc3Cl)cc([N+](=O)[O-])c2O)c(O)c1	-102.2%	-4.7%	i	-28.6%	-96.1*
CC(C)CCNC(=O)c1ccc2c(c1)nc1n2CCCCC1	x	2.0%	x	x	-6.0
O=C(NCC1CC1(Cl)Cl)Nc1ccc(Cl)c(Cl)c1 (centres undefined)	-7.1%	-3.1%	i	u	-67.0*
Cc1ccc(S(=O)(=O)N2CCOCC2)cc1C(=O)Nc1cc(S(=O)(=O)N2CCCCC2)ccc1O	-10.2%	x	i	-1.6%	-2.8
CCn1nc(C)cc1-c1nnc(Sc2ncc([N+](=O)[O-])s2)n1C	7.9%	1.5%	i	10.8%	-72.8*
CCN1CCN(c2nc3c(C)cccn3c(=O)c2/C=C(\C#N)C(=O)NCCOC)CC1	u	25.1µM*	i	13.9%	6.0
CN(C)c1ccc(CNC(=O)CN2CCSc3ccc(S(=O)(=O)N(C)C)cc32)cc1	x	10.3%	x	x	x
CCn1c(SCC(=O)N2CCCC2)nc2c1c(=O)n(C)c(=O)n2C	8.91µM*	16.3%	i	15.3%	-4.8
CC(C)NC(=O)[C@H](CSCc1ccccc1)N1Cc2ccccc2C1=O	16.4%	-1.2%	i	1.4%	x
O=C(O)c1cccc(CN2C(=O)S/C(=C/c3cccc([N+](=O)[O-])c3)C2=O)c1	u	2.9%	i	20µM*	-38.5
CCc1cc2c(=O)c(Oc3ccccc3F)c(C)oc2c(CN(C)C)c1O	u	16.0%	-103.7%*	8.9%	11.3
NC(=O)c1cnn2c1NC(c1ccc(F)cc1)CC2C(F)(F)F (centres undefined)	-12.1%	0.3%	-111.1%*	8.4%	5.8
COc1ccc(OC)c(NC(=O)c2cccc(N3C(=O)C4C5CCC(C5)C4C3=O)c2)c1 (centres undefined)	-39.6%	-3.0%	i	u	1.4
CCc1ccccc1NC(=O)C1CCCN(c2ncnc3onc(C)c23)C1 (centres undefined)	x	1.5%	x	x	-8.9
CCCC(=O)NC1=C(Cl)C(=O)c2ccccc2C1=O	-2.0%	x	i	44.7µM*	u
O=C(C1CC1)N1N=C(c2cccc(Br)c2)CC1(O)C(F)(F)F (centres undefined)	-26.3%[15.4 µM]	2.4%	i	0.6%	-35.2
CCOC(=O)C(Cc1ccccc1)NC(=O)CCc1nnc2ccc(N3CCOCC3)nn12 (centres undefined)	20µM*	27.4%	i	4.9%	29.5
O=C(Nc1cc(C(=O)N2CCCC2)ccc1N1CCCC1)c1ccccc1F	u	-1.0%	x	6.31µM*	-26.2
COc1cc(C2C(C(=O)c3ccc(C)o3)=C(O)C(=O)N2CCN2CCOCC2)ccc1OCCC(C)C (centres undefined)	38.3%[15.4 µM]	15.8µM*	i	4.6%	7.7
COc1ccc2nc(NC(=O)c3nc(S(=O)(=O)Cc4ccc(C)cc4)ncc3Cl)sc2c1	x	2.9%	x	x	-90.6*
Cc1ccccc1NS(=O)(=O)c1ccc2[nH]cc(C(=O)NC3CCCCC3)c(=O)c2c1	x	2.4%	x	x	-1.8
CN1CCc2c(sc3nc(SCC(=O)N4CCOCC4)nc(N)c23)C1	u	17.0%	-104.0%*	3.4%	9.3
